# Experimental data reported in ChEMBL document CHEMBL4513216, “Probing the Open Global Health Chemical Diversity Library for Multistage-Active Starting Points for Next-Generation Antimalarials” (ACS Infect Dis, 2020).
# The campaign covered roughly 69,000 compounds. About 8,600 (12%) showed an effect of 50% or more. The sample holds strong results, similar compounds and a random draw of the others, so the mix is not that of the screen.
# System: Plasmodium berghei
# Experiment: Screen against P. berghei liver stage (PbLuc), transformed with Luciferase, at 10uM
# Assay type: functional, HepG2
# Conditions: tested at 10 uM
row,Compound,INHIBITION [%]
1,c1ccc(NC[C@@H]2CCC[C@@H]3CN(Cc4nccs4)C[C@@H]32)nc1,51.2
2,Cc1cc(C)c(CNC(=O)N(C)Cc2ccoc2)c(=O)[nH]1,26.5
3,CN(C)C(=O)CC1CC2(CCN(Cc3cccs3)CC2)c2ccccc21 (centres undefined),45.2
4,NC(=O)Cn1ccc(O)c(Cc2ccc(Cl)cc2Cl)c1=O,71.9
5,O=C(NC1CCN(c2ccc(-c3ccccc3F)nn2)C1)C1CCC1 (centres undefined),60.8
6,CCCc1cc(C(=O)N(C)Cc2cccc3ncccc23)n(C)n1,46.8
7,COCC(=O)N1CCC2(COCc3cnc(NCc4ccco4)nc32)C1 (centres undefined),24.3
8,O=C1CCC2(CCC(NC3CCOCC3)CC2)N1Cc1ccccc1 (centres undefined),-47.9
9,Cc1ccc(C2(CN(C)Cc3sccc3C)CCNCC2)nc1,6.66
10,CCn1cc2c(n1)CN(S(=O)(=O)c1cccnc1)CC2COC (centres undefined),8.85
11,CCCNC(=O)c1cc(C(C)C)nc(N2CCCC2)n1,32.5
12,CCC(=O)N1CCN(C(=O)c2cn3ccsc3n2)[C@H]2CS(=O)(=O)C[C@H]21,14.9
13,Cc1nc2cc(=O)[nH]n2c(C)c1CC(=O)NCCCc1ccccc1,-4.3
14,Cc1noc(C)c1CN1CCC(c2nc3cc(Cl)ccc3o2)CC1,72.3
15,O=C(COc1ccccc1)NCC1CC1,3.63
16,CN(Cc1nnc2n1CCC2)C(=O)c1ccc2c(c1)OCCO2,-2.53
17,Cc1oncc1C(=O)NCc1ccnc(OCC(F)(F)F)c1,-6.15
18,COc1cccc(C2c3c(n[nH]c3C)N=C3COC(=O)C32)c1OC (centres undefined),-7.77
19,CCC(Nc1nc(C(C)C)nc2c1cnn2C)c1ccncc1 (centres undefined),48
20,O=C1COC2(CCN(Cc3ccc(F)cc3)CC2)CN1,-7.35
21,COC(=O)CNC(=O)c1sccc1N(C)S(=O)(=O)c1ccc(Cl)cc1,20.1
22,O=C(CCC1CCCC1)NCCn1nc(C2CCNC2)c2nccnc21 (centres undefined),67.1

row,Compound,INHIBITION [%]
1,Cc1ccc(C2CCCCCN2C(=O)Nc2cn[nH]c2)o1 (centres undefined),-22.05
2,Cn1cccc1C(=O)N1CC[C@H]2[C@@H]1CCC(=O)N2CC1CC1,54.1
3,N[C@@H]1c2ccccc2C2(CCN(C(=O)c3cncc(Cl)c3)CC2)[C@H]1O,8.5
4,O=C(Cc1ccc2c(c1)OCCO2)NC1CCCCC1,-53.2
5,CC(=O)N1CCc2[nH]cnc2C12CCN(C(=O)CCn1cccn1)CC2,35.2
6,Cn1ccc(N2CCCC(NC(=O)c3ccc(Cl)o3)C2=O)n1 (centres undefined),-34.8
7,CN(C)C(=O)CC1CC2(CCN(Cc3ccco3)CC2)c2ccccc21 (centres undefined),75
8,COCC1CC2(CCN(c3cc(OC)ncn3)CC2)CN1C(C)C (centres undefined),58.4
9,COCCCNC(=O)c1c(C)noc1C(C)C,-33.7
10,CSc1ccccc1C(=O)N1C[C@@H]2CC[C@H]1CN(C(=O)N(C)C)C2,21.2
11,CS(=O)(=O)N1C[C@H]2CC[C@@H](C1)N(C(=O)Cn1ccc3ccccc31)C2,-7.98
12,COCCC(=O)N1CCCC2(CCC(=O)N2CCOC)CC1 (centres undefined),54.9
13,Cc1nc(CN2CC[C@@H]3[C@@H](CCC(=O)N3CCc3c[nH]cn3)C2)co1,44.8
14,Cc1nc(N2CCCN(c3ncccn3)CC2)c2cnn(C)c2n1,-9.29
15,NC(=O)C1CN(C(=O)Nc2ccccc2OCC(F)(F)F)CCO1 (centres undefined),31.2
16,CCNC(=O)N(CCCO)C1CCCc2ccccc21 (centres undefined),45.7
17,CCC(=O)N1CCCCC1c1nc(O)c2c(n1)CN(C(=O)C1CC1)CC2 (centres undefined),34.65
18,Cc1cc(CN2CCN(Cc3ccccc3F)CC2)no1,-4.35
19,Cc1cc(C)nc(C2CCN(c3ccncn3)C2)n1 (centres undefined),36.9
20,CC(C)c1nc(C2CCCN(C(=O)c3cccc4c3OCO4)C2)no1 (centres undefined),42
21,O=C1CCSCC(C(=O)NCc2nc(-c3ccccc3)no2)N1 (centres undefined),14.3
22,Cc1cc(C(F)(F)F)nn1C(C)C(=O)NN1CCOCC1 (centres undefined),-4.12

row,Compound,INHIBITION [%]
1,Cc1occc1C(=O)N1CCO[C@H]2[C@@H](Oc3ccccn3)CC[C@@H]21,30.7
2,CN1CCO[C@@H]2CN(S(=O)(=O)c3ccccc3)CC[C@@H]2C1,4.02
3,Cn1c(Cn2ccnc2)nnc1C1CCN(C(=O)c2ccccn2)CC1,5.41
4,Cc1cnc(NC(=O)c2ccc(-n3ncc(C#N)c3N)cc2)s1,47.3
5,Cc1ccc(C(=O)N2CCn3c(COCC4CC4)cnc3C2C)nc1 (centres undefined),39.3
6,COC(=O)c1cc2c(=O)n(C3CCCC3)ccc2nc1C,46.1
7,CCN(CC)C(=O)CN(C)C(=O)c1ccc(-c2ccsc2)nc1C,59.5
8,COCCNC(=O)[C@H]1C[C@@H]2CCN(CCc3ccccc3)C[C@H]2O1,59
9,CN1C(=O)CO[C@H](c2ccc(NC(=O)c3cccc(F)c3)cc2)[C@H]1CO,38.1
10,CCC(=O)N1CCC2(CC1)CC(CC(N)=O)c1ccc(F)cc12 (centres undefined),-26.5
11,Cc1nc(CN2CCc3nc(NC(C)C)nc(C)c3C2)cs1,46.7
12,Cc1ccc(CN2CCC3(CC2)C(c2ccccc2)CC(=O)N3C)o1 (centres undefined),51.2
13,CC(C)(C)C(=O)N1CCCC(c2ncncc2-c2ccncc2)C1 (centres undefined),49.6
14,Cc1nc(O)cc(CN2CC=C(c3cnn(C(C)(C)C)c3)CC2)n1,-33.2
15,CC(C)NC(=O)c1cc(-c2ccc(S(C)(=O)=O)cc2)nc2c1cnn2C,24.2
16,OC(c1ccccc1)c1cn(C2CCN(Cc3nccs3)CC2)nn1 (centres undefined),18.5
17,CC(=O)NCC1CCN(C(=O)NCCc2ccc(Cl)s2)CC1,13.3
18,O=C(c1ccc(Cl)cc1)N1CCC2(C1)C(=O)Nc1ccccc12 (centres undefined),-18.8
19,Cn1nc2c(cc1=O)CN(Cc1nc(-c3ccsc3)no1)CC2,-7.31
20,CCn1c(C2CCNCC2)nn(CCn2ccc(C)n2)c1=O,21.1
21,OCC1CCN(c2ccc(NCc3ccsc3)nc2)CC1,54.4
22,Cc1noc(CN2Cc3ccccc3CC2c2nnc(C)o2)n1 (centres undefined),20.2

row,Compound,INHIBITION [%]
1,O=C(NCc1ccccc1)c1nc2c(o1)CN(C(=O)c1cccnc1)C2,53.2
2,Nc1nc2c(c(N3CCN(C(=O)c4cccs4)CC3)n1)CCCC2,72.5
3,c1csc(NCc2n[nH]c3c2CCN(CC2CC2)C3)n1,41.2
4,CCN(CC)Cc1ccc(C(=O)N2CCCC2Cn2cccn2)o1 (centres undefined),4.05
5,Cc1cc(C(=O)N2CCCC(c3cc(=O)nc4n3CCC4)C2)on1 (centres undefined),20.6
6,Cc1cccc(COc2ccc(NC(=O)C(C)NC(N)=O)c(C)c2)c1 (centres undefined),61.3
7,Cc1cc2ccccc2n1CCC(=O)NCCCc1nnc(N)s1,0.426
8,NC(=O)c1csc(N2C[C@@H](CN3CCCCC3)[C@@H](CO)C2)n1,14.45
9,Cn1cnnc1C1CCN(C(=O)CCCOc2ccccc2)CC1,28.8
10,COCC1CN(Cc2ccoc2)Cc2cn(C)nc21 (centres undefined),7.24
11,Cc1nc(C)n(C2CCCN(C(=O)c3csnn3)C2)n1 (centres undefined),11.6
12,CC(C)CNC(=O)CC1(Cn2cnnn2)CCCCC1,67.3
13,COc1cccc(OCCNS(=O)(=O)Cc2ccccc2)c1,10.7
14,CN(C)Cc1ccc(N2CCN(CCOCC(F)(F)F)CC2)nc1,33.4
15,Cc1ccnn1CC(=O)N(C)Cc1cnn(-c2ccccc2)c1,50.8
16,CCn1c(SCC(N)=O)nnc1-c1csc2c1CCCC2,25.8
17,Cc1ccc(-c2nn(-c3cccc(F)c3)cc2CN(C)CCO)o1,65.7
18,Cc1cc(NCCO)nc(-c2ccccc2O)n1,-16
19,Cc1cccc(CNC(=O)CNc2cc(CO)ccc2Cl)c1,14.2
20,Cc1cccc(CN2CCC3(CCCN(C(=O)c4ccoc4)C3)C2=O)n1 (centres undefined),-3.52
21,CC(C)c1n[nH]c(C(=O)Nc2cc[nH]n2)c1Br,55.9
22,Cc1nc(CNC(=O)Nc2cc(F)ccc2OC(F)F)no1,5.91

row,Compound,INHIBITION [%]
1,CC(Cn1cccn1)NC(=O)NCc1ccc(C(N)=O)cc1 (centres undefined),-98.8
2,CC(C)N(C(=O)Cn1nnnc1CCc1ccccc1)C(C)C,37.7
3,Cc1cc(N2CCC(Cc3cccnc3)CC2)ncn1,39.7
4,CCN1CC2(CC1=O)CN(C(=O)NC(C)C)CCN(C(=O)C(C)C)C2 (centres undefined),30.5
5,N[C@H]1CN(C(=O)c2ccc3[nH]c(=O)c(=O)[nH]c3c2)C[C@@H]1c1ccccc1,34.1
6,CC(C)CCn1cc(C(C(=O)O)N2CCC(c3ccncc3)CC2)cn1 (centres undefined),23.9
7,CC(CNC(=O)c1cccc(C#N)c1)N1CCc2ccccc21 (centres undefined),-8.51
8,Cc1oc(-c2nc(C#N)c(NC(C)C)o2)cc1S(=O)(=O)N1CCCCC1,60.1
9,Cc1cccn2cc(CN3CCC(N4CCN(C)C4=O)CC3)nc12,-1.85
10,Cc1nc(CCNC(=O)NCC(c2ccco2)N(C)C)cs1 (centres undefined),55.6
11,COCCC(=O)N1CCC2(CC1)CC(c1ccccc1)CN(C1CC1)C2 (centres undefined),14
12,CCCn1c(NC(=O)CNC(=O)OCC)nc2ccccc21,-3.74
13,CN(C)[C@H]1C[C@@H](Cc2cc(CO)on2)C1(C)C,-17.1
14,CC(c1nc(C2CC2)no1)N1CCN(CC(=O)N2CCOCC2)CC1 (centres undefined),10.7
15,O=C(c1ccccc1C1CCNC1)N1CCC(N2CCC(O)CC2)CC1 (centres undefined),11.5
16,N#Cc1ccc(Oc2cc(F)c(CN3CCCC3)c(F)c2)nc1,26
17,Cc1cc(F)c2c(c1)CCCN2S(=O)(=O)c1ncn(C)c1Cl,33.7
18,O=C(NCc1cc(N2CCOCC2)ncn1)c1cccc(CO)n1,71.1
19,COCCNC(=O)Cn1cc(NC(=O)c2cc(Cl)c(Cl)n2C)cn1,12.9
20,NCC1CCC(C(NC(=O)c2cccc(F)c2)c2ccccn2)CC1 (centres undefined),14.4
21,c1cnn(Cc2ccc(CN3CCC4(CCCNC4)C3)cc2)c1 (centres undefined),3.96
